Data on 35 compounds can be found in PubChem BioAssay.

This test has as its system Neuregulin-1 EGF-like domain. As to the kind of experiment: binders of neuregulin-1 EGF-like domain, primary screen, biochemical, small-molecule microarray, 635 nm fluorescence (AID 1081).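 Also: binding of the protein to compounds printed on small-molecule microarray slides.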 Conditions: small-molecule microarray binding, higher = more signal.
In turn, `COCCOC(=O)N1C(=O)[C@@]2(c3cc(C#CCC(C(=O)OC)C(=O)OC)ccc31)[C@H](c1ccccc1OCCO)N1[C@H](c3ccccc3)[C@H](c3ccccc3)OC(=O)[C@H]1[C@@H]2C(N)=O` had a composite z-score of 1.21. The value for `CC(C)NC(=O)[C@@H]1c2ccccc2C(=O)N(Cc2ccccc2Cl)[C@H]1c1ccc(CO)cc1` was 1.39. The value for `COc1ccc(CCNC(=O)[C@@]2(c3ccc([N+](=O)[O-])cc3)CC(=O)N(CC34CC5CC(CC(C5)C3)C4)[C@@H]2c2ccc(CO)cc2)cc1` was 1.15.

Compound `COc1ccc(CCNC(=O)[C@@H]2c3ccccc3C(=O)N(Cc3ccc(OC(F)(F)F)cc3)[C@H]2c2ccc(CO)cc2)cc1` returned a composite z-score of 0.882.

With `CCOC(=O)[C@H]1C[C@H]2O[C@@]23C[C@H]1C(=O)N1CCCC1[C@@H]3O[Si](C)(C)C(C)(C)C` (stereo not given in full), the composite z-score is -0.76.

With `Cc1cc(C)cc(N2C(=O)CS(=O)(=O)C2c2cccc([N+](=O)[O-])c2)c1` (stereo not given), the composite z-score came out at 1.04. The result for `O=C(CS)NCCCCCCNC(=O)[C@H]1C[C@H]2C(=O)N3CCC[C@H]3C(=O)N2[C@H]1c1cccc(OCCO)c1` reads 1.4; that for `C=CC(COC(C)=O)NS(=O)(=O)c1ccc(Br)cc1` (stereo not given), 0.583. Turning to `CCCC[C@H]1OB(O)C[C@H]2C1=C(C)C[C@H]1C(=O)N(Cc3ccccc3)C(=O)[C@H]12`, the composite z-score came out at 0.795. The value for `O=C1OCCC/C=C\[C@H]2OC34C=CCN(Cn5nnc6ccccc65)C(=O)[C@H]3N(CCCCCO)C(=O)[C@@H]4C12` (stereo not given in full) was 0.443; that for `CC(C)C[C@@H]1NC(=O)[C@@H]2C[C@H](C(=O)NCCCCCC[N+](C)(C)C)[C@H](c3ccc(O)cc3)N2C1=O` was 1.46. The value for `CC(C)C[C@@H]1NC(=O)[C@H]2C[C@@H](C(=O)NCCCCCCNC(=O)CS)[C@@H](c3cccc(OCCO)c3)N2C1=O` was 1.32; that for `CCOC(=O)C1=CCC(c2ccc([N+](=O)[O-])cc2)N(S(=O)(=O)c2ccc(C)cc2)C1` (stereo not given) was 0.81.

`CN(C)CCCNC(=O)[C@@]1(Cc2ccccc2I)c2ccccc2C(=O)N(Cc2ccccc2C(F)(F)F)[C@H]1c1ccc(CO)cc1`: the composite z-score is 1.23. `O=C1OCC=C[C@H]2OC34C=CCN(c5ccc6ccccc6c5)C(=O)[C@H]3N(CCCO)C(=O)[C@@H]4[C@@H]12` (stereo not given in full) yielded a composite z-score of 1.59. `CC(=O)NCCCC[C@@H]1NC(=O)[C@H]2C[C@@H](C(=O)NCCCCCC[N+](C)(C)C)[C@@H](c3cccc(OCCO)c3)N2C1=O`: the composite z-score stood at 1.42. The result for `C=CCOC(=O)[C@@H]1[C@H]2C(=O)O[C@H](c3ccccc3)[C@H](c3ccccc3)N2[C@H](c2ccc(OCCOC(=O)[C@@H]3C[C@@H]4C(=O)NCC(=O)N4[C@@H]3c3cccc(OCCO)c3)cc2)[C@@]12C(=O)Nc1ccc(I)cc12` reads 1.35; that for `CC(C)OC(=O)CC(=O)CC(O)c1ccc(C#N)cc1` (stereo not given), 0.552.

For `C=CCNC(=O)[C@H]1[C@@H]2C(=O)O[C@@H](c3ccccc3)[C@@H](c3ccccc3)N2[C@@H](c2ccc(O)cc2)[C@]12C(=O)N(C(=O)OCCOC)c1ccc(C#CCCO)cc12`, the composite z-score was 1.32. The result for `C=CC[C@@]1(C(=O)O)N=C(c2ccc(OCCCO)cc2)O[C@@H]1c1ccccc1N=[N+]=[N-]` reads 1.07.

Compound `CC(=O)NCCCC[C@@H]1NC(=O)[C@@H]2C[C@H](C(=O)NCCCCN(C)C)[C@H](c3ccc(O)cc3)N2C1=O` came in with a composite z-score of 0.939. With `CCOC(=O)C1=C[C@@H](CC)N(S(=O)(=O)c2ccc(C)cc2)[C@H]1c1ccccc1`, the composite z-score is 0.919. The value for `Cc1ccc([C@H]2[C@H](C(=O)O)[C@H](Sc3ccccc3)[C@@H](C(C)C)N2S(=O)(=O)c2ccc(C)cc2)cc1` was 0.945; that for `COCCOC(=O)N1C(=O)[C@@]2(c3cc(C#CCNC(N)=O)ccc31)[C@H](c1ccc(OCCO)cc1)N1[C@H](c3ccccc3)[C@H](c3ccccc3)OC(=O)[C@H]1[C@@H]2C(=O)N1CCc2cc(OC)c(OC)cc2C1` was 0.371.

In the case of `C=C[C@@H](COC(C)=O)N(Cc1ccc([N+](=O)[O-])cc1)S(=O)(=O)c1ccc(Br)cc1`, the composite z-score was found to be 1.12. The value for `CCCCC(CC)C(O)C1C=CC2C(=O)N(c3ccccc3)C(=O)C2N1Nc1ccccc1` (stereo not given) was 1.06; that for `COC(=O)C[C@H]1O[C@]2(C(=O)N(Cc3ccccc3)c3ccc(NC(C)=O)cc32)[C@@H](C)[C@@H]1[Si](C)(C)c1ccc(OC)cc1` was 0.882; that for `COCCOC(=O)N1C(=O)[C@@]2(c3ccccc31)[C@H](C(=O)NC[C@H](O)c1ccccc1)[C@H]1C(=O)O[C@H](c3ccccc3)[C@H](c3ccccc3)N1[C@@H]2c1ccc(OCCO)cc1` was 1.08. On to `O=C(O)[C@@]1(Cc2ccccc2)N=C(c2ccc(OCCCO)cc2)O[C@H]1c1ccccc1`, for which the composite z-score was 0.923.

`O=C/C=C/c1ccc2c(c1)OCO2` yielded a composite z-score of 0.0106. The value for `CCCC[C@@H]1C[C@H]1[C@@H](NC(=O)c1ccc(-c2ccccc2)cc1)c1ccc(-c2ccccc2)cc1` was 0.217. `C=CCOC(=O)[C@H]1[C@@H]2C(=O)O[C@@H](c3ccccc3)[C@@H](c3ccccc3)N2[C@@H](c2ccc(OCCOC(=O)[C@@H]3C[C@@H]4C(=O)NCC(=O)N4[C@@H]3c3ccc(O)cc3)cc2)[C@]12C(=O)Nc1ccccc12` registered a composite z-score of 1.26. The result for `O=C1O[C@@H](c2ccccc2)[C@@H](c2ccccc2)N2[C@@H](c3ccc(O)cc3)[C@]3(C(=O)Nc4ccc(C#CC5=CCCCC5)cc43)[C@@H](C(=O)O)[C@H]12` reads 1.14; that for `CC(=O)Nc1cc(Br)ccc1C(=O)O`, 0.748. The value for `CC(C)(C)OC(=O)CC[C@@]1(C(=O)O)N=C(c2ccc(OCCCO)cc2)O[C@@H]1c1ccccc1N=[N+]=[N-]` was 1.15.
